Rows were chosen to be rich in hits. Some 4.8% of all compounds tested hit in one or more screens of this group.
DAX1 inh-1 = inhibitors of DAX1 repression of SF-1 activated StAR promoter; HEK293T StAR-luciferase reporter, SF-1/DAX-1 repression relief; inhibition, % at 6.8 µM; 370,000 tested, 1.1% active; AID 652010;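 active = inhibition above the mean over all tested compounds plus 3 SD, cut at about 3.6% in these data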;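 also: higher inhibition means more luminescence from relief of DAX-1 repression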
ssDAF12 agonist = activators of S. stercoralis DAF-12 nuclear receptor; 370,000 tested, 1% active; activation, % at 6.8 µM; HEK293 ssDAF-12/GRIP1 lit1-tk-luc reporter, luminescence; % of 3 µM dafachronic acid response;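 active = activation above the mean over all tested compounds plus 3 SD, cut at about 0.9% in these data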
DAX1 inh-2 = NR0B1 (DAX1) inhibition; P51843; HEK293 Gal4-DAX1 luciferase reporter, luminescence; 340,000 tested, 0.99% active; AID 504766; inhibition, % at 6.75 µM;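 active = inhibition above the mean over all tested compounds plus 3 SD, cut at about 4.2% in these data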;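 also: inhibition shows as a rise in luminescence from relieved DAX1 repression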
Target sequence (P51843 207-470 limits assumed): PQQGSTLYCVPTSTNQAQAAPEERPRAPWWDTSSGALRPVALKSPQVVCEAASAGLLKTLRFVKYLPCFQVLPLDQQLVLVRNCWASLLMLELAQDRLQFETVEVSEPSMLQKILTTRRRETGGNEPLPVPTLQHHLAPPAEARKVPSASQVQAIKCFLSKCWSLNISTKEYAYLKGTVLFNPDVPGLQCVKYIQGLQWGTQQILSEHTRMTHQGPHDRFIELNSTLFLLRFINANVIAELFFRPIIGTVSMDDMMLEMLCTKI
SMARCA2 act = activators of SMARCA2 function; MG213 cells, MMTV-luciferase reporter, dexamethasone, overnight; activation, % at 9.1 µM; 370,000 tested, 1% active; in the data active = activation above about 7.8%
hcDAF12 agonist = H. contortus DAF-12 activation, primary screen | AID 652067 | 370,000 tested, 1.4% active | activation, % at 6.8 µM | HEK293 hcDAF-12 lit1-tk-luc reporter, luminescence; 0% DMSO, 100% Δ7-dafachronic acid;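 active = activation above the mean of all tested compounds plus 3 SD, cut at about 5.5% in these data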
hgDAF12 agonist = agonists of H. glycines DAF-12 nuclear receptor. HEK293 GAL4-hgDAF12 UAS-luciferase reporter, agonist luminescence; normalized to butyrate control. activation, % at 6.8 µM. 370,000 tested, 1.8% active. AID 687014;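 active = activation above a cutoff set at the mean of all screened compounds plus 3 SD, cut at about 10% in these data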
SMARCA2 conf = SMARCA2 activation, confirmation screen. activation, % at 9.1 µM. MG213 cells, MMTV-luciferase with dexamethasone, luminescence, overnight; MG213 cells expressing E1A, Rb sequestered; DMSO wells 0%, reference activator 100%. 3,500 tested, 30% active. shares compounds with SMARCA2 act;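 active = activation above its plate's cutoff, the mean activation of tested wells plus 3 SD, cut at about 7.9% in these data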
VP16 Luc act = counter-screen for SMARCA2 activators: GAL4-VP16 luciferase reporter activation; 3,500 tested, 41% active; HEK293 GAL4-VP16 pG5luc reporter, luciferase luminescence; scaled: DMSO wells 0%, SAHA wells 100%; shares compounds with SMARCA2 act; activation, % at 9.1 µM;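 active = activation above the solvent-only control well mean plus 3 SD, averaged across control plates, cut at about 5.2% in these data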
Large screens that a line does not name were inactive (follow-up assays come after a bar, where shown).

CCCCCCCCN1CN2Cc3ccccc3C2CS1(=O)=O (configuration not stated)	none (no result: DAX1 inh-2)
COc1ccccc1/C=N/NC(=O)C(=O)N1CCN(c2ccccc2OC)CC1	SMARCA2 act 10 | SMARCA2 conf inactive | VP16 Luc act inactive
CCn1c([N+](=O)[O-])nc2c1c(=O)[nH]c(=O)n2C	SMARCA2 act 19 | SMARCA2 conf 56 | VP16 Luc act inactive
C=CCN1[C@H](C#N)[C@@H](c2ccc(C#Cc3cccc(OC)c3)cc2)[C@H]1CO	none (no result: DAX1 inh-2)
CCOC(=O)[C@]12CCCC=C1N(Cc1ccco1)C(=O)[C@H](CC(=O)NCCc1ccccc1OC)C2	SMARCA2 act 8.3 (no result: DAX1 inh-2) | SMARCA2 conf inactive | VP16 Luc act inactive
COc1ccc(CCNC(=O)C(=O)NCC2OCCN2C(=O)c2ccc(Cl)cc2)cc1OC (configuration not stated)	SMARCA2 act 9.5 | SMARCA2 conf inactive | VP16 Luc act inactive
CCN(c1ccccc1)S(=O)(=O)c1ccc(C(=O)Nc2nnc(C3CC3)o2)cc1	none
CCCN(CCC)CCN1CCN(C(=O)[C@H](CCc2ccccc2)NC(=O)[C@H]2O[C@@H](n3cnc4c(N)ncnc43)[C@H](O)[C@@H]2O)CC1	none (no result: DAX1 inh-2)
COc1cc(NC(=O)c2ccccn2)ccc1NC(=O)c1ccccc1Cl	none (no result: DAX1 inh-1, DAX1 inh-2, SMARCA2 act)
COc1cccc(CNC(=O)COC(=O)c2nc(Cl)c(Cl)c(Cl)c2Cl)c1	SMARCA2 act 17 | SMARCA2 conf 26 | VP16 Luc act inactive
COc1cc2c(c(OC)c1)C(=O)O[C@H](C)C[C@@H]1O[C@H]1CCCCC(=O)C2	none (no result: DAX1 inh-2)
C/C(=N\Nc1ccccn1)c1cccs1	DAX1 inh-1 3.9, SMARCA2 act 10.0 | SMARCA2 conf 11 | VP16 Luc act 6.4
O=C(Nc1c(C(=O)Nc2ccccc2)cnn1-c1ccccc1)c1ccco1	SMARCA2 act 9.8 | SMARCA2 conf inactive | VP16 Luc act inactive
Nc1c(Cl)ncnc1N/N=C/c1ccccn1	none (no result: DAX1 inh-2)
Cc1ccc(C)c(CSC2=NN3CCCC(=O)N=C3S2)c1	SMARCA2 act 8.5 | SMARCA2 conf inactive | VP16 Luc act inactive
COc1cc2ccccc2cc1C(=O)NC1CCC(C)CC1 (configuration not stated)	SMARCA2 act 12 | SMARCA2 conf inactive | VP16 Luc act 7.6
COc1ccc(C(C(=O)N(C)C2CCCC2)N(Cc2ccc(F)cc2)C(=O)c2ccc3ccccc3c2)cc1OC (configuration not stated)	none (no result: DAX1 inh-2)
COc1ccc2noc3c2c1C(=O)c1ccccc1-3	SMARCA2 act 16 | SMARCA2 conf 8.4 | VP16 Luc act inactive
CC(=O)N1CCN(C(=O)CCn2nnc3ccccc32)CC1	none (no result: DAX1 inh-2)
COc1cc(/C=C(\C#N)C(=O)Nc2ccccc2)ccc1OCCN1CCOCC1	SMARCA2 act 8.5 | SMARCA2 conf inactive | VP16 Luc act 6.0
Cc1ccc2nc(-c3ccc(C#N)cc3)c(Cc3ccccn3)n2c1	none (no result: DAX1 inh-2)
CCOc1cc2c(cc1OCC)C(c1ccc(F)cc1)NCC2 (configuration not stated)	none
Cc1ccccc1CN(C)C[C@H]1OCc2cnnn2CCCC(=O)N([C@@H](C)CO)C[C@@H]1C	none
CN(CC1CCCN(CCc2cccc(C(F)(F)F)c2)C1)C(=O)c1ccco1 (configuration not stated)	SMARCA2 act 11.3 | SMARCA2 conf inactive | VP16 Luc act inactive
Cc1ccc(Nc2nc(N)nc(CN3CCN(Cc4ccc5c(c4)OCO5)CC3)n2)cc1Cl	none
COC(=O)C1=C(C)N(Cc2cccc(C(F)(F)F)c2)C(=NCC2CC2)NC1c1cccc(F)c1 (configuration not stated)	none (no result: DAX1 inh-2)
O=C(CCNC(=O)c1ccccc1)NCc1ccccc1F	SMARCA2 act 9.4 | SMARCA2 conf inactive | VP16 Luc act inactive
Cc1ccc(-c2nc(CN3CCCCC3)cc(CN3CCCCC3)c2O)cc1	SMARCA2 act 8.2 (no result: DAX1 inh-2) | SMARCA2 conf inactive | VP16 Luc act inactive
COc1ccc(/C=C2/CCc3ccccc3C2=O)cc1CN1CCOCC1	SMARCA2 act 8.0 | SMARCA2 conf inactive | VP16 Luc act inactive
C[C@@H]1CCN(C2CC2)S(=O)(=O)c2ccc(N3CCC[C@H]3CO)cc2O1	none (no result: DAX1 inh-2)
Cc1cccc2cc(-c3nc4ccc(C(=O)O)cc4[nH]3)c(=O)oc12	none (no result: DAX1 inh-1, ssDAF12 agonist, SMARCA2 act, hcDAF12 agonist, hgDAF12 agonist)
Cc1ccc(NC(=O)COC(=O)C2CCC(=O)N2)c([N+](=O)[O-])c1 (configuration not stated)	SMARCA2 act 12.6 | SMARCA2 conf inactive | VP16 Luc act inactive
Cc1cccnc1NS(=O)(=O)c1cccc([N+](=O)[O-])c1	none
NS(=O)(=O)c1ccc(CCNC(=O)Cc2ccccc2[N+](=O)[O-])cc1	none
COc1ccccc1NS(=O)(=O)c1cc(NC(=O)c2[nH]c(C)c(C(C)=O)c2C)ccc1N1CCOCC1	DAX1 inh-1 4.0, SMARCA2 act 9.9 | SMARCA2 conf 10.5 | VP16 Luc act 6.0
CCc1ccc(-c2cc3c(=O)n(CC(=O)NCCCN4CCC(Cc5ccccc5)CC4)nc(C)n3n2)cc1	SMARCA2 act 10 | SMARCA2 conf inactive | VP16 Luc act inactive
CCOc1ccc(C2C3=C(Nc4nc(N)[nH]c(=O)c42)c2ccccc2C3=O)cc1 (configuration not stated)	SMARCA2 act 13.7 | SMARCA2 conf inactive | VP16 Luc act inactive
C=CCN1C(=O)[C@@H](CC(=O)N2CCSCC2)[C@]2(C(=O)OCC)CCCCC/C=C/12	none (no result: DAX1 inh-2)
COc1ccc(C(=O)Nc2ccncc2)c(OC)c1	none
CC(C)c1ccc(C2N3CC4([N+](=O)[O-])CN2CC([N+](=O)[O-])(C3)C4(C)C)cc1 (configuration not stated)	SMARCA2 act 13.0 | SMARCA2 conf inactive | VP16 Luc act inactive
COc1cccc(C2N=C(c3ccccc3C)NO2)c1OC (configuration not stated)	SMARCA2 act 8.0 | SMARCA2 conf inactive | VP16 Luc act inactive
CCc1ccc(NC(=O)c2ccccc2Br)cc1	DAX1 inh-2 5.9, SMARCA2 act 9.9, hgDAF12 agonist 12 | SMARCA2 conf inactive | VP16 Luc act 10

Screening results (PubChem BioAssay)
